Test results: the supplement of paper PMC10849652
About 8,800 targets were measured; listed, in parts, are those with a hit and a random draw of the rest. About 0.5% of all pairs of compound and target were hits.

Assays:
Test in all cases: log2 fold change, soluble protein after heating vs DMSO (PISA); higher = thermal stabilisation; K562 lysate, 10 uM; active = over 0.2 and 3.5 SD of the protein, either way, in both replicates (recomputed)
vemurafenib = compound: CCCS(=O)(=O)Nc1ccc(F)c(C(=O)c2c[nH]c3ncc(-c4ccc(Cl)cc4)cc23)c1F [vemurafenib]
Method in brief: (§1)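 Pellets of K562 cells were dounce-homogenised in PBS pH 7.4 with 1 mM MgCl2, and the crude extract was held at 1 mg/mL protein for a 30 min treatment with 10 μM compound. Aliquots were heated for 3 min over 48°C-58°C and pooled before NP-40 was added to 0.5% at 4°C. The supernatant from 21,000xg for 90 min was quantified by TMTpro 16plex LC-MS/MS with channel sums equalised. Values are reported from duplicates as log-two fold change in thermal stability relative to solvent controls.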

[1] = compound: CCCS(=O)(=O)Nc1ccc(F)c(C(=O)c2c[nH]c3ncc(Cl)cc23)c1F
Method in brief: as §1

[2] = compound: CC[C@@H]1C(=O)N(C)c2cnc(Nc3ccc(C(=O)NC4CCN(C)CC4)cc3OC)nc2N1C1CCCC1
Method in brief: as §1

volasertib = compound: CC[C@@H]1C(=O)N(C)c2cnc(Nc3ccc(C(=O)N[C@H]4CC[C@H](N5CCN(CC6CC6)CC5)CC4)cc3OC)nc2N1C(C)C [volasertib]
Method in brief: as §1

[3] = compound: CCn1c(C(=O)N(C2CC2)C2CC2)cc2c3c(ncn3C)c(Nc3cc(C)n(C)n3)nc21
Method in brief: as §1

[4] = compound: CCn1cc(-c2ccnc3[nH]c(-c4cccc(CN(C)C)c4)cc23)c(-c2ccc(NC(=O)N(C)C)cc2)n1
Method in brief: as §1

[5] = compound: CN1CCC(CNc2ccc3ncc(-c4cccc(OC(F)(F)F)c4)n3n2)CC1
Method in brief: as §1

saracatinib = compound: CN1CCN(CCOc2cc(OC3CCOCC3)c3c(Nc4c(Cl)ccc5c4OCO5)ncnc3c2)CC1 [saracatinib]
Method in brief: as §1

sotrastaurin = compound: CN1CCN(c2nc(C3=C(c4c[nH]c5ccccc45)C(=O)NC3=O)c3ccccc3n2)CC1 [sotrastaurin]
Method in brief: as §1

barasertib = compound: CCN(CCCOc1ccc2c(Nc3cc(CC(=O)Nc4cccc(F)c4)[nH]n3)ncnc2c1)CCOP(=O)(O)O [barasertib]
Method in brief: as §1

Measured: log2 fold change

ZDHHC17 (UniProt Q8IUH5)
Chain of UniProt Q8IUH5 (Q8IUH5 whole entry, looked up): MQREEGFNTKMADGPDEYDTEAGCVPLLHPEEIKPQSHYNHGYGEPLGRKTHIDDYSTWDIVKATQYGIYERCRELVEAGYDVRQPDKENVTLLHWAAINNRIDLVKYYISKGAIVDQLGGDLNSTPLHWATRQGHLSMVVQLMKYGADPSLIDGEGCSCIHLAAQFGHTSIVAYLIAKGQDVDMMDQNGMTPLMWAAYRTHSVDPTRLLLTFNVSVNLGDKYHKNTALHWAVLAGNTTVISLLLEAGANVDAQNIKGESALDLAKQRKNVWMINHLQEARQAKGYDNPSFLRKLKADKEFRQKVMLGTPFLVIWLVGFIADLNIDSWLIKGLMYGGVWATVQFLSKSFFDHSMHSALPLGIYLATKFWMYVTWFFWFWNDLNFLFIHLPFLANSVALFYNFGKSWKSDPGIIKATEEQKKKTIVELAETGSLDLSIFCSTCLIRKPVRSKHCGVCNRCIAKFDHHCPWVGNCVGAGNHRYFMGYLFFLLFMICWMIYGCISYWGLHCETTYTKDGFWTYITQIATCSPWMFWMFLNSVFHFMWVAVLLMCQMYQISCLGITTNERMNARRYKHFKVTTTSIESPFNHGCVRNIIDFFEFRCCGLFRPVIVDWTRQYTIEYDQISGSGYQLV
inactive: vemurafenib 0.058 | [1] 0.047 | [2] 0.077 | volasertib -0.071 | [3] 0.166 | [4] -0.346 | [5] 0.141 | saracatinib 0.205 | sotrastaurin 0.117

ZSCAN21 (UniProt Q9Y5A6)
Chain of UniProt Q9Y5A6 (Q9Y5A6 whole entry, looked up): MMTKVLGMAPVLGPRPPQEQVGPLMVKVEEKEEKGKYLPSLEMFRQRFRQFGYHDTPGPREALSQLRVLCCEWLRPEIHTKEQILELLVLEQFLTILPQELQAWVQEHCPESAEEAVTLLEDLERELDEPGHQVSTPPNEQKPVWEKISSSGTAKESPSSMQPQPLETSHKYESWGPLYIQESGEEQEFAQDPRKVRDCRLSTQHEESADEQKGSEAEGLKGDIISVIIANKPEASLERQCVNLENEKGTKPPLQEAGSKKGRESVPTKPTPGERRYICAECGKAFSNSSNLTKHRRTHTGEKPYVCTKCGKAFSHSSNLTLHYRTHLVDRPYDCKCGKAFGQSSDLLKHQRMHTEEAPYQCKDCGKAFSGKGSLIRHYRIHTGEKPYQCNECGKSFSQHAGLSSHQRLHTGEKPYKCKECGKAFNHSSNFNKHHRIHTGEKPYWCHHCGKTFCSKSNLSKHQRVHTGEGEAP
inactive: [2] -0.024 | [4] 0.043 | [5] 0.053

WEE1 (UniProt P30291)
Chain of UniProt P30291 (P30291 whole entry, looked up): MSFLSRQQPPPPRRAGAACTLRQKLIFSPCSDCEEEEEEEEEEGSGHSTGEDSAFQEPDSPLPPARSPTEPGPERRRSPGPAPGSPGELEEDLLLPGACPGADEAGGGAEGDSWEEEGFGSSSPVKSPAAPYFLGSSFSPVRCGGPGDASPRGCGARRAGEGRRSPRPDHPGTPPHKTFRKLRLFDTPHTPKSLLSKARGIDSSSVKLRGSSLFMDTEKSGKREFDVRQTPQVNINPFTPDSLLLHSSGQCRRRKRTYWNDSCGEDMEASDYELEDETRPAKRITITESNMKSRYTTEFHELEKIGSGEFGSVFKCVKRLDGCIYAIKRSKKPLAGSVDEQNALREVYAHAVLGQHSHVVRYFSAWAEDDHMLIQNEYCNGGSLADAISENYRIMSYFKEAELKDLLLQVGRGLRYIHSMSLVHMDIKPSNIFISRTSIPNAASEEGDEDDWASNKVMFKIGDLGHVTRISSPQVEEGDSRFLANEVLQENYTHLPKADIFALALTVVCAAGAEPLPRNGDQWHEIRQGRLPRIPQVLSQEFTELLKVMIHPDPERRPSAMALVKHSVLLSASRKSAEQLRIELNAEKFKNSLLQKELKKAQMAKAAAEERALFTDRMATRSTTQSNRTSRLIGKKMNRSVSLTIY
inactive: vemurafenib 0.029 | [1] 0.056 | barasertib 0.015 | [2] -0.25 | volasertib -0.032 | [3] -0.077 | saracatinib -0.016 | sotrastaurin -0.1

ZNF652 (UniProt Q9Y2D9)
Chain of UniProt Q9Y2D9 (Q9Y2D9 whole entry, looked up): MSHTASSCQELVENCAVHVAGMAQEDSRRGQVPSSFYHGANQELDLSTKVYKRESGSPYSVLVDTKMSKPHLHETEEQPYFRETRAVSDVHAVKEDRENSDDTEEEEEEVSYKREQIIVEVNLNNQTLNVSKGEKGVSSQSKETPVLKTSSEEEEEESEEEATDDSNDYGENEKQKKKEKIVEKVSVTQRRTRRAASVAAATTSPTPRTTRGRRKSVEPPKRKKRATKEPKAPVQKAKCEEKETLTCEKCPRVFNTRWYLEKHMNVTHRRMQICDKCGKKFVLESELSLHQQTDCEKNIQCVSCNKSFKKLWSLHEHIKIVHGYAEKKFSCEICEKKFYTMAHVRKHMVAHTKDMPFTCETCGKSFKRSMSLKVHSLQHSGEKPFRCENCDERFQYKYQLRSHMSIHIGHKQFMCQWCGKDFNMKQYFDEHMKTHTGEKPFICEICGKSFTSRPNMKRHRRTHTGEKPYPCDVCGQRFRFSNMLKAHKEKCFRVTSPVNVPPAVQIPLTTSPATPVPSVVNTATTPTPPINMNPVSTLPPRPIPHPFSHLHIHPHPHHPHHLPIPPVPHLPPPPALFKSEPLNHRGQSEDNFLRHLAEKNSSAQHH
inactive: sotrastaurin -0.034

WIPI1 (UniProt Q5MNZ9)
Chain of UniProt Q5MNZ9 (Q5MNZ9 whole entry, looked up): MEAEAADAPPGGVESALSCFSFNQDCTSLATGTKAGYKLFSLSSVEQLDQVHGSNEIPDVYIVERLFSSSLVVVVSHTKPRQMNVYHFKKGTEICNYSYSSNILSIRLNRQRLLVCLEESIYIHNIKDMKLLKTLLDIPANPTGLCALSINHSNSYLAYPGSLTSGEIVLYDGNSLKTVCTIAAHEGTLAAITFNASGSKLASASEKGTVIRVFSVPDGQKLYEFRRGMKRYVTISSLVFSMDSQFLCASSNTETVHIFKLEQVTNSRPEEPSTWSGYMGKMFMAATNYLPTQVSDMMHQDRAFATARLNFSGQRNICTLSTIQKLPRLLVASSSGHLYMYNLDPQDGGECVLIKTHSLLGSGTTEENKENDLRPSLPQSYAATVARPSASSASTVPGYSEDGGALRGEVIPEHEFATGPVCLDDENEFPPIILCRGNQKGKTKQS
inactive: [1] 0.044 | barasertib 0.04 | [2] 0.119 | volasertib -0.014 | [3] -0.043 | [4] -0.079 | [5] 0.022 | saracatinib 0.025 | sotrastaurin -0.074

VPS72 (UniProt Q15906)
Chain of UniProt Q15906 (Q15906 whole entry, looked up): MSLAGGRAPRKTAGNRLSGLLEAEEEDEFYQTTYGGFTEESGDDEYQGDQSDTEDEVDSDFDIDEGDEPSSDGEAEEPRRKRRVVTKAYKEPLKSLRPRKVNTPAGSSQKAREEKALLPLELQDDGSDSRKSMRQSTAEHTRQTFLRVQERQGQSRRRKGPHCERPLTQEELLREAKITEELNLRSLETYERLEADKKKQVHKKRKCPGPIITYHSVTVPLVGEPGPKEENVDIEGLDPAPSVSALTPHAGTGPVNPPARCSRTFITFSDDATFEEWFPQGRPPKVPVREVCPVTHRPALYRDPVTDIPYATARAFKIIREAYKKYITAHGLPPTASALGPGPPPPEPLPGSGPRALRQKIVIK
inactive: vemurafenib 0.054 | [1] -0.139 | [2] -0.009 | volasertib 0.162 | [3] 0.021 | [4] 0.056 | [5] 0.078 | saracatinib 0.04 | sotrastaurin 0.024
